Laboratory results from PubChem BioAssay (NCI).
Compounds without any hit were thinned out: in the full panel of roughly 83,000, 20% have a hit.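 How to read the values: 0–100, growth inhibition (40 = 60% inhibited); 0, no net growth; -100 to 0, cell death (-40 = 40% of starting cells died; -100 = all dead).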 Unmarked numbers belong to inactive results. The source made the active and inactive calls. The calls were made as follows: active = growth percent below 10; inactive = the rest.

What was measured:
Assay in all cases: NCI-60 one-dose screen, 48 h (100 = growth as untreated, 0 = no growth, -100 = all killed)
Details in all cases: 10 µM unless noted
NCI-H23 lung = test system: NCI-H23 lung
NCI-H226 lung = test system: NCI-H226 lung
NCI-H322M lung = test system: NCI-H322M lung
HOP-62 NSCLC = test system: HOP-62 NSCLC
NCI-H460 lung = test system: NCI-H460 lung
HOP-92 NSCLC = test system: HOP-92 NSCLC
NCI-H522 lung = test system: NCI-H522 lung
A549/ATCC NSCLC = test system: A549/ATCC NSCLC
786-0 renal = test system: 786-0 renal
COLO 205 colon = test system: COLO 205 colon

Row | SMILES | growth (NCI-H23 lung) | growth (NCI-H226 lung) | growth (NCI-H322M lung) | growth (HOP-62 NSCLC) | growth (NCI-H460 lung) | growth (HOP-92 NSCLC) | growth (NCI-H522 lung) | growth (A549/ATCC NSCLC) | growth (786-0 renal) | growth (COLO 205 colon)
1 | CCOC(=O)c1c(C)c2c(n1Cc1ccccc1)CSc1cc(C#N)c(=O)[nH]c1-2 | 72.6% [100 µM] | 89.6% [100 µM] | 78.6% [100 µM] | 58.7% [100 µM] | 67% [100 µM] | -18.5% [100 µM] (active) | 87% [100 µM] | 75.1% [100 µM] | 19.8% [100 µM] | 60.4% [100 µM]
2 | COc1cccc(/C=C/C(=O)/C=C(/C=C/c2cccc(OC)c2OC)OB(F)F)c1OC | 44.2% | 107% | 92.5% | 80.3% | 90.7% | 103% | 17.4% | 88.7% | 45.1% | 32.9%
3 | Cc1cccc(CN(Nc2ccccc2)c2ccccc2)n1 | 104% | 103% | 96.7% | 99.8% | 101% | 65% | 103% | 93.1% | 107% | 111%
4 | O=C1Nc2ccccc2/C1=C/c1cccn1CCCCCCn1c2ccccc2c(=O)c2ccccc21 | 73.6% | 72.7% | 97.9% | 63.2% | 90.7% | 56.4% | 66% | 87.9% | 103% | 50.5%
5 | O=C(Nc1ncc(Cc2cc(C(F)(F)F)ccc2Cl)s1)C(=S)N1CCOCC1 | 89.8% | 88.3% | 94.6% | 93% | 100% | 70.4% | 74.7% | 93.8% | 94.6% | 96.4%
6 | Cc1ccc(C23CCC(=O)N2CCc2cncn23)cc1 (configuration not stated) | 97.4% | 96.2% | 99.3% | 94.8% | 110% | 87.2% | 87.9% | 96.7% | 108% | 98.6%
7 | COCCNC(=O)Cc1cc(-c2ccc(Cl)cc2)n(-c2ccccc2)c1C | 73.6% | 89.8% | 95.4% | 2.89% (active) | 94% | 78.8% | 58.8% | 82.1% | 88.7% | 96.3%
8 | COC(=O)[C@H]1Cc2c([nH]c3ccccc23)[C@H](c2ccc3c(c2)OCO3)N1 | 99.7% | 98.5% | 98.9% | 107% | 106% | 84.9% | 83.2% | 105% | 98.5% | 118%
9 | CNC(=O)c1cc(Oc2cccc3nc(NC(=O)Nc4ccc(F)cc4F)ccc23)ccn1 | 42.7% | 49.7% | 33% | 0.65% (active) | 13.7% | 41.4% | 46% | 8.57% (active) | -48.7% (active) | 37.9%
10 | COc1ccc(-c2cc(-c3ccc(N(C)C)cc3)nc(NC(=O)c3cccnc3)n2)cc1 | 105% | 98.8% | 93% | 100% | 96.1% | 124% | 93% | 105% | 103% | 104%
11 | Cc1nc2cccc(NCc3ccc(C(=O)NO)cc3)c2c(=O)n1-c1ccccc1 | -16.8% (active) | 67.2% | 66.8% | 43.9% | 29.3% | 15.3% | -2.46% (active) | 34.1% | 54.5% | -37.9% (active)
12 | CC(C)(C)n1cc(-c2ccnc(NCCNS(=O)(=O)c3ccc(Br)cc3)c2)c(-c2cccc(O)c2)n1 | 35.2% | 45.4% | 62.7% | 61.1% | 1.07% (active) | 18.5% | 16.7% | 28.9% | 21.2% | -74.9% (active)
13 | COc1cc2c(c(OC)c1OC)CCC(c1cccc(NC(=O)c3cccc(Cl)c3)c1)O2 (configuration not stated) | 92.7% | 79.8% | 90.3% | 92.8% | 96.9% | 83.1% | 62.1% | 85% | 96.7% | 94.2%
14 | CCC(C)C(N)C(=O)NC(CC(C)C)C(=O)N1CCCC1C(=O)NC(Cc1c[nH]c2ccccc12)C(=O)NC(CCCCN)C(=O)NC(Cc1c[nH]c2ccccc12)C(=O)N1CCCC1C(=O)NC(Cc1c[nH]c2ccccc12)C(=O)NC(Cc1c[nH]c2ccccc12)C(=O)N1CCCC1C(=O)NC(Cc1c[nH]c2ccccc12)C(=O)NC(CCCNC(=N)N)C(=O)NC(CCCNC(=N)N)C(N)=O (configuration not stated) | 104% | 112% | 100% | 103% | 107% | 86.2% | – | 106% | 102% | 97.2%
15 | CCC(=C(c1ccc(OCCN(CC)CC)cc1)c1ccc(OCCN(CC)CC)cc1)c1ccc(Cl)cc1 | 68.7% | 109% | -8.03% (active) | -27% (active) | -81.4% (active) | 33.5% | – | -75% (active) | -95.4% (active) | -69% (active)
16 | COC(=O)c1c(C(=O)OC)c2ccc3c4ncccc4ccc3n2c1C(=O)c1ccc(C)cc1 | 101% | 96.6% | 90.7% | 76.7% | 101% | 91.7% | – | 83.2% | 91% | 98.8%
